Screening data as filed in PubChem.
GLP1R cytotox – qHTS of GLP-1 Receptor Inverse Agonists: Cytotox Screen; HEK293 cAMP-luciferase reporter cells, luminescence, 24 h; Potency, µM (titrated, usually from 38.3 µM), without a hit: at the top dose activity change, negative = inhibition, hits mostly inhibitors; hit rate 0.13% among 410,000; AID 624418, 2012;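 note: loss of luciferase light is scored as toxicity; % is set by controls: 0 for no effect and ±100 for the full control effect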
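Luminescence readout: signal drop marks cytotoxicity. Plated cells grew 12 h at 37 °C, 5% CO2, received 23 nL compound for 24 h, then got luciferase reagent, read after 12 min at RT.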
GLP1R inv ag – qHTS of GLP-1 Receptor Inverse Agonists (Inhibition Mode). Glucagon-like peptide 1 receptor (Homo sapiens), P43220. HEK293 GLP-1R CRE-luciferase, luminescence, 24 h; GLP-1R form is constitutively active. AID 624417, 2012. hit rate 1.6% among 410,000. Potency, µM (titrated, usually from 38.3 µM), without a hit: top-dose activity change, negative = inhibition, actives largely listed as inhibitors; note: % is set by controls: 0 for no effect and ±100 for the full control effect; nearly all actives have a fitted effect of over 55% in size
Target sequence (P43220 whole entry, looked up): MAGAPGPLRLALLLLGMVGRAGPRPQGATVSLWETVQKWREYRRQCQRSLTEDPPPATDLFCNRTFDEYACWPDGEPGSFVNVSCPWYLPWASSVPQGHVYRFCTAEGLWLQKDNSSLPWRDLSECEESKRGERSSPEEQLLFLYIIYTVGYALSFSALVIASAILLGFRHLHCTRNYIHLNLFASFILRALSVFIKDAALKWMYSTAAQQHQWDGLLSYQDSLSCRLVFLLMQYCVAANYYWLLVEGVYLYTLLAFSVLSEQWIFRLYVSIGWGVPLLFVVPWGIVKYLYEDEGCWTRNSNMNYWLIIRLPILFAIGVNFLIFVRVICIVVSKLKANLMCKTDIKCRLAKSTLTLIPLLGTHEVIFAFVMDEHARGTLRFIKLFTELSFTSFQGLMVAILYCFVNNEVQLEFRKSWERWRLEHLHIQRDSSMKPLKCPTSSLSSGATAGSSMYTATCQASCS
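Cells are plated, allowed 12 hours at 37 deg C, then treated with compounds for 24 hr before luciferase detection reagent is added and luminescence is read after 12 min at room temperature. The HEK293 line carries constitutively active GLP-1R with a cAMP-responsive reporter.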
RORg inh – qHTS for inhibitors of ROR gamma transcriptional activity; Drosophila S2 Gal4-RORgamma UAS-luciferase reporter, 20 h; Potency, µM (doses to about 53.6 µM), for the others: at the highest dose activity change, negative = inhibition, actives largely listed as inhibitors; hit rate 5.4% among 310,000; Nuclear receptor ROR-gamma (Mus musculus), P51450; note: % is set by controls: 0 for no effect and ±100 for the full control effect; nearly all actives have a fitted effect of over 60% in size
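Stably transfected Drosophila Schneider cells are the test system, with ROR gamma fused to Gal4 and luciferase under UAS control; luminescence is read after 20 hr of 700 uM copper sulfate induction at ambient temperature.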
GLP-1R agonist – qHTS of GLP-1 Receptor Agonists; AID 624172, 2012; Glucagon-like peptide 1 receptor (Homo sapiens), P43220; HEK293 GLP-1R CRE-luciferase, luminescence, 4-6 h; cells express a hypersensitive GLP-1R form; Potency, µM (top dose mostly 45.6 µM), inactives show at the highest dose activation, actives largely listed as activators; hit rate 0.007% among 380,000; note: % of control where 0% means no effect
VP16 counter – VP16 counterscreen qHTS for inhibitors of ROR gamma transcriptional activity | AID 2546, 2010 | Potency, µM (top dose mostly 53.6 µM), inactives show at the highest dose activity, negative = inhibition, actives largely listed as inhibitors | Drosophila S2 Gal4-VP16 UAS-luciferase, luminescence, 20 h | hit rate 3.5% among 310,000;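 note: Gal4-VP16 expression switched on by copper sulfate through the metallothionein promoter; % is set by controls: 0 for no effect and ±100 for the full control effect; nearly all actives have a fitted effect of over 50% in size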
An asterisk follows results filed as active; u = inconclusive; x = no result shown; [ ] = remark or other dose. Compounds with a hit are over-represented: about 5.9% of the library has one in this group of screens. Calls come from the whole dose curve; as a rule, active = well fitted curve in the direction sought with a large enough effect; inconclusive = small, poorly fitted or top-dose-only effect, or another doubt; inactive = no such curve, though single readings can be large; an effect the other way counts as inactive or inconclusive. Potency is the fitted concentration of half-maximal effect.

SMILES	GLP1R cytotox	GLP1R inv ag	RORg inh	GLP-1R agonist	VP16 counter
COc1ccc(C2/C=C\CN(S(=O)(=O)CC34CCC(CC3=O)C4(C)C)CC(=O)N2Cc2ccc(F)cc2)cc1 (centres undefined)	x	x	21.8%	x	-0.8%
O=C(Nc1ncc(Cc2cccc(Cl)c2)s1)C1=NCCN1	-1.8%	2.5%	2.51µM*	-5.5%	5.01µM*
Cc1nn(Cc2ccc(C(=O)NN)o2)c(C)c1Cl	6.7%	-20.8%	7.5%	-1.1%	4.3%
O=C(COc1ccc(Cl)cc1Cl)N/N=C/c1ccc(OC2OC(CO)C(O)C(O)C2O)cc1 (centres undefined)	9.6%	-19.4%	11.2µM*	-0.3%	3.6%
CCOC(=O)/C(O)=C(\C#N)c1nc2ccccc2[nH]1	-4.5%	51.3%	u	0.3%	-5.6%
CSc1cccc(-c2nnc(NC(=O)c3ccc4c(c3)OCCO4)o2)c1	1.8%	-1.1%	x	x	x
O=C(Nc1cccc(Cl)c1)C1CCCN(c2ncnc3c2nc2n3CCCCC2)C1 (centres undefined)	u	46.0%	x	x	x
CCCN1CCCC(c2cccc(S(C)(=O)=O)c2)C1 (centres undefined)	x	x	13.6%	x	-3.6%
CCOC(=O)c1cnc2ccc(OC(F)(F)F)cc2c1Nc1ccccc1C(=O)O	-8.9%	13.8%	x	0.0%	x
COc1ccc(O)c(-c2cc(-c3cccs3)[nH]n2)c1	5.4%	u	3.98µM*	34.1%	u
CC1OC(OCC2OC(Oc3cc(O)c4c(c3)OC(c3ccc(O)cc3)CC4=O)C(O)C(O)C2O)C(O)C(O)C1O (centres undefined)	x	x	-5.2%	x	-8.0%
Cc1cc(Cl)cc(Cl)c1OCCOc1cccc2cccnc12	-23.8%	8.91µM*	u	0.5%	u
NC(CS)C(=O)O (centres undefined)	x	x	-18.0%[10 µM]	-6.7%	-3.0%
CCCCc1ccc(C(=O)N/C(=C\c2ccc(C)cc2)C(=O)NC2CCCCC2)cc1	0.6%	-2.1%	x	x	x
COCCn1c(=O)[nH]c2cc(C(=O)N3CCN(c4ccccc4OC)CC3)ccc2c1=O	0.0%	13.3%	-3.3%	-9.6%	-3.8%
CCOC(=O)Cc1ccc(NC(=O)N2CCc3c(sc4c3CCCC4)C2c2ccc(F)cc2)cc1 (centres undefined)	0.1%	3.98µM*	x	x	x
CCCn1c(N)c(C(=O)CSc2nc3ccccc3c(=O)n2Cc2ccccc2)c(=O)[nH]c1=O	-0.1%	12.5%	5.01µM*	1.8%	u
Cc1cc(C)c(NC(=O)Cn2nc(-c3ccncc3)ccc2=O)c(C)c1	6.2%	7.8%	x	x	x
Cc1ccc(-n2c(C)c(C)c3c(NCCN(C)C)ncnc32)cc1	-2.5%	10µM*	6.8%	-2.8%	2.3%
COc1ccc(C(=O)NC(=S)NCc2ccco2)cc1	12.8%	-13.6%	6.31µM*	7.0%	11.2µM*
CC1CC(C)CN(C(=O)CNC(=O)c2sc3ccccc3c2Cl)C1 (centres undefined)	5.2%	3.16µM*	x	-8.8%	x
CC1=NN(C(N)=S)C(=O)C1N=Nc1ccc(O)cc1 (centres undefined)	-10.2%	u	3.98µM*	2.4%	u
CCOC(=O)c1sc(-c2ccc(C)cc2)c(C#N)c1C	-4.1%	26.6%	16.2%	4.3%	5.0%
CC(C)c1noc(-c2ccccc2OCC(=O)Nc2cccc([N+](=O)[O-])c2)n1	0.7%	14.4%	x	x	x
O=C(O)CCCCCN1C(=O)CSC1=S	-15.6%	-18.6%	5.01µM*	-5.3%	-16.1%
SMILES	GLP1R cytotox	GLP1R inv ag	RORg inh	GLP-1R agonist	VP16 counter
C/C(=N\Nc1nccnc1Cl)c1ccc(F)cc1	22.7%	11.0%	5.62µM*	0.9%	2.82µM*
Nc1nc2[nH]cc(CCc3ccc(C(=O)NC(CCC(=O)O)C(=O)O)cc3)c2c(=O)[nH]1 (centres undefined)	x	x	-20.7%	2.4%	-0.7%
NS(=O)(=O)c1ccc(NC(=O)CN2CCN(c3ccc(F)cc3)CC2)cc1	1.6%	2.3%	x	x	x
CCOC(=O)N1CCC(NC(=O)c2ccc3c(c2)N(Cc2ccccc2C)C(=O)c2ccccc2S3=O)CC1 (centres undefined)	-16.5%	-28.9%	x	-2.2%	x
Cc1ccc(Cn2cccc2/C=N/NC(=S)Nc2ccc(C)cc2)cc1	-5.7%	17.4%	0.398µM*	9.7%	3.98µM*
Cc1ccc(-n2c(-c3ccncc3)n[nH]c2=S)cc1	-12.9%	17.2%	11.2µM*	3.8%	-7.3%
O/N=C/c1ccc2cccc(O)c2n1	-21.6%	u	11.2µM*	10.7%	u
CC(C)c1nn2c(=O)cc(COC(=O)CNC(=O)c3ccccc3Cl)nc2s1	0.8%	6.9%	x	x	x
COc1cc(/C=N/O)ccc1OCc1ccc(Cl)cc1	x	x	1.12µM*	x	u
COc1ccccc1N1CCN(CCCNC(=O)c2nnc(Cc3c(F)cccc3Cl)o2)CC1	-4.2%	-26.3%	x	x	x
CCCC12CN3CC(CCC)(CN(C1)C3c1ccccc1)C2=O (centres undefined)	17.5%	5.1%	x	x	x
O=C(CCc1ccccc1)NC(=S)NCc1ccco1	u	u	7.94µM*	1.2%	u
Cc1cc(N2CCOCC2)ccc1/C=C\[N+](=O)[O-]	0.0%	u	6.31µM*	-5.2%	10µM*
Cc1cc(Cl)ccc1NC(=S)NCC(O)c1ccccc1 (centres undefined)	3.0%	u	u	0.9%	u
COc1cccc([C@H]2Oc3ccc(OC)cc3/C(=N\OC[C@@H](O)[C@@H]3O[C@@H]4OC(C)(C)O[C@@H]4[C@H]3O)[C@@H]2O)c1	x	x	2.1%[10 µM]	x	28.9%[10 µM]
C/C=N/NC(=O)c1cc(Br)ccc1O	-1.2%	7.1%	11.2µM*	-1.9%	u
CC(=O)N1CC(O)CC1C(=O)O (centres undefined)	x	x	-15.3%	6.9%	-1.2%
CCc1ccccc1N1CC(c2nc3ccccc3n2CC(C)C)CC1=O (centres undefined)	0.3%	u	x	x	x
CCC(=O)N1CCc2cc(S(=O)(=O)CCC(=O)Nc3ccc(Cl)c(C(F)(F)F)c3)ccc21	-2.8%	-7.6%	x	-4.5%	x
Oc1cccc2ccc(/C=C/c3c(F)cccc3Cl)nc12	u	u	3.16µM*	12.5%	u
CC(NC(=S)NNS(=O)(=O)c1cccc([N+](=O)[O-])c1)c1ccccc1 (centres undefined)	-6.3%	-13.6%	7.08µM*	-2.7%	6.31µM*
COc1ccc(N2CCN(C(=O)CCc3c(C)nn(-c4ccc(N5CCCC5)nn4)c3C)CC2)cc1	3.8%	2.0%	x	x	x
